Laboratory results reported in PubChem BioAssay AID1159580 (chemical genetic matrix, 2015).
Screen size: about 5,500 compounds; about 2,000 (36%) were called active. Inconclusive results (about 18%) are left out. Some of the results follow. Unmarked numbers belong to inactive results. Rule as the data show it: active = normalized growth mostly below about 0.91 (no sharp cut-off); inconclusive = no clear call, values can overlap the other calls; inactive = mostly above about 0.92.

Assay: chemical genetic growth profiling, strain panel (AID 1159580);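 also: tested at 20 µM; growth read once vehicle control cultures reached saturation at 30 °C; 1 = growth at the plate median or of vehicle wells; lower values mean less growth of the strain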
Conditions: growth OD
[1] = S. cerevisiae deletion strains, locus YAL013W, strain DEP1, active compounds read low
[2] = S. cerevisiae deletion strains, locus YBR229C, strain ROT2, active compounds read low
[3] = S. cerevisiae deletion strains, locus YCL061C, strain MRC1, active compounds read low
[4] = S. cerevisiae deletion strains, locus YDL101C, strain DUN1, active compounds read low
[5] = S. cerevisiae deletion strains, locus YDR150W, strain NUM1, active compounds read low
[6] = S. cerevisiae deletion strains, locus YEL061C, strain CIN8, active compounds read low
[7] = S. cerevisiae deletion strains, locus YGR078C, strain PAC10, active compounds read low
[8] = S. cerevisiae deletion strains, locus YGR229C, strain SMI1, active compounds read low
[9] = S. cerevisiae deletion strains, locus YHR030C, strain SLT2, active compounds read low
[10] = S. cerevisiae deletion strains, locus YHR087W, strain rtc3, active compounds read low
[11] = S. cerevisiae deletion strains, locus YJL187C, strain SWE1, active compounds read low
[12] = S. cerevisiae deletion strains, locus YJR043C, strain POL32, active compounds read low
[13] = S. cerevisiae deletion strains, locus YJR075W, strain HOC1, active compounds read low
[14] = S. cerevisiae deletion strains, locus YKL190W, strain CNB1, active compounds read low
[15] = S. cerevisiae deletion strains, locus YLR039C, strain RIC1, active compounds read low
[16] = S. cerevisiae deletion strains, locus YLR058C, strain SHM2 (second series), active compounds read low
[17] = S. cerevisiae deletion strains, locus YLR085C, strain ARP6, active compounds read low
[18] = S. cerevisiae deletion strains, locus YLR262C, strain YPT6, active compounds read low
[19] = S. cerevisiae deletion strains, locus YML094W, strain GIM5, active compounds read low
[20] = S. cerevisiae deletion strains, locus YMR219W, strain ESC1, active compounds read low
[21] = S. cerevisiae deletion strains, locus YMR263W, strain SAP30, active compounds read low
[22] = S. cerevisiae deletion strains, locus YNL153C, strain GIM3, active compounds read low
[23] = S. cerevisiae deletion strains, locus YNL298W, strain CLA4 (second series), active compounds read low
[24] = S. cerevisiae deletion strains, locus YNL322C, strain KRE1, active compounds read low
[25] = S. cerevisiae deletion strains, locus YNR030W, strain Alg12, active compounds read low
[26] = S. cerevisiae deletion strains, locus YPL055C, strain LGE1, active compounds read low
[27] = S. cerevisiae deletion strains, locus YPL241C, strain CIN2, active compounds read low
[28] = S. cerevisiae deletion strains, locus YPR135W, strain CTF4, active compounds read low
[29] = S. cerevisiae deletion strains, locus YNL128W, strain TEP1, active compounds read low
[30] = S. cerevisiae deletion strains, locus YMR307W, strain GAS1, active compounds read low

Compound: CCO/C=C1\SC(=S)N(CCc2ccccc2)C1=O
- normalized growth [1]: 0.969
- normalized growth [2]: 0.898 (active)
- normalized growth [3]: 0.882 (active)
- normalized growth [4]: 0.973
- normalized growth [5]: 0.986
- normalized growth [6]: 0.66 (active)
- normalized growth [7]: 0.919 (active)
- normalized growth [8]: 0.893 (active)
- normalized growth [9]: 0.149 (active)
- normalized growth [10]: 0.847 (active)
- normalized growth [11]: 0.897 (active)
- normalized growth [12]: 0.961
- normalized growth [13]: 0.843 (active)
- normalized growth [14]: 0.736 (active)
- normalized growth [15]: 0.166 (active)
- normalized growth [16]: 0.898 (active)
- normalized growth [17]: 0.181 (active)
- normalized growth [18]: 0.193 (active)
- normalized growth [19]: 0.882
- normalized growth [20]: 0.906 (active)
- normalized growth [21]: 0.962
- normalized growth [22]: 0.936
- normalized growth [23]: 0.561 (active)
- normalized growth [24]: 0.926 (active)
- normalized growth [25]: 0.929
- normalized growth [26]: 0.975
- normalized growth [27]: 0.969
- normalized growth [28]: 0.305 (active)

Compound: COc1ccc(OC)c(S(=O)(=O)Oc2ccc(C#N)cc2)c1
- normalized growth [1]: 0.997
- normalized growth [2]: 0.994
- normalized growth [3]: 1.02
- normalized growth [4]: 0.984
- normalized growth (S. cerevisiae deletion strains, locus YDL134C, strain PPH21, active compounds read low): 1.01
- normalized growth [5]: 0.98
- normalized growth [6]: 0.956
- normalized growth [7]: 0.994
- normalized growth [8]: 0.968
- normalized growth [9]: 0.937
- normalized growth [10]: 0.968
- normalized growth [12]: 0.981
- normalized growth [13]: 1
- normalized growth [15]: 1.09
- normalized growth [16]: 0.992
- normalized growth [17]: 0.93
- normalized growth [18]: 1.09
- normalized growth [19]: 0.981
- normalized growth [20]: 1.01
- normalized growth [21]: 0.992
- normalized growth [29]: 1
- normalized growth [22]: 0.977
- normalized growth [23]: 0.972
- normalized growth [24]: 1
- normalized growth [25]: 0.973
- normalized growth [26]: 0.961
- normalized growth [27]: 0.987
- normalized growth [28]: 0.924

Compound: Cc1ccc(OS(=O)(=O)c2ccc(C#N)cc2)c(Br)c1
- normalized growth [1]: 0.954
- normalized growth [2]: 1
- normalized growth [4]: 0.954
- normalized growth [5]: 0.973
- normalized growth [6]: 0.934
- normalized growth [7]: 0.976
- normalized growth [9]: 0.62 (active)
- normalized growth [11]: 1.02
- normalized growth [12]: 0.979
- normalized growth [13]: 0.953
- normalized growth [15]: 0.712 (active)
- normalized growth [16]: 0.997
- normalized growth [17]: 0.784
- normalized growth [18]: 0.796 (active)
- normalized growth [19]: 0.957
- normalized growth [20]: 0.985
- normalized growth [21]: 0.966
- normalized growth [29]: 0.969
- normalized growth [22]: 0.96
- normalized growth [23]: 0.881
- normalized growth [24]: 0.981
- normalized growth [25]: 0.918
- normalized growth (S. cerevisiae deletion strains, locus YOL006C, strain TOP1, active compounds read low): 0.765
- normalized growth [26]: 0.936
- normalized growth [27]: 0.927
- normalized growth [28]: 0.628 (active)
- normalized growth (S. cerevisiae strains, strain wild type, active compounds read low): 0.907 (active)

Compound: COc1ccc(OC)c(S(=O)(=O)Nc2ccc(C#N)cc2)c1
- normalized growth [1]: 0.978
- normalized growth [2]: 1.01
- normalized growth [4]: 1
- normalized growth [5]: 0.998
- normalized growth [6]: 1.02
- normalized growth [7]: 1.02
- normalized growth [8]: 1
- normalized growth [9]: 1.01
- normalized growth [10]: 1.01
- normalized growth [11]: 1
- normalized growth [12]: 0.989
- normalized growth [13]: 1.01
- normalized growth [14]: 0.996
- normalized growth [15]: 0.993
- normalized growth [16]: 1
- normalized growth [17]: 1.04
- normalized growth [18]: 0.953
- normalized growth [19]: 1.03
- normalized growth [20]: 1
- normalized growth [21]: 0.997
- normalized growth [30]: 1.05
- normalized growth [22]: 0.998
- normalized growth [23]: 1
- normalized growth [24]: 0.993
- normalized growth [25]: 1.02
- normalized growth [26]: 1.02
- normalized growth [27]: 1.02
- normalized growth [28]: 0.951

Compound: NNC(N)=O
- normalized growth [1]: 1.03
- normalized growth (S. cerevisiae deletion strains, locus YAL040C, strain CLN3, active compounds read low): 1.01
- normalized growth (S. cerevisiae deletion strains, locus YCL061C, strain MRC1 (second series), active compounds read low): 1.01
- normalized growth (S. cerevisiae deletion strains, locus YDR363W, strain ESC2, active compounds read low): 1.02
- normalized growth (S. cerevisiae deletion strains, locus YER002W, strain NOP16, active compounds read low): 1.01
- normalized growth [8]: 1.03
- normalized growth [13]: 1.02
- normalized growth [30]: 0.998
- normalized growth (S. cerevisiae deletion strains, locus YNL175C, strain NOP13, active compounds read low): 1.01
- normalized growth (S. cerevisiae deletion strains, locus YNL197C, strain WHI3, active compounds read low): 1
- normalized growth (S. cerevisiae deletion strains, locus YNL224C, strain SQS1, active compounds read low): 1
- normalized growth [24]: 1.03
- normalized growth (S. cerevisiae deletion strains, locus YOR083W, strain WHI5 (second series), active compounds read low): 1
- normalized growth [26]: 1.05
